This is part of a sample that, as a whole, favours compounds with a hit. Of some 83,000 tested, about 20% had one in any assay.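 Cell lines were cultured in 96-well plates, exposed to a single compound concentration, and assessed for percent growth 48 hours later.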 Calls of active or inactive are those of the source. The calls were made as follows: active = growth percent below 10; inactive = the rest.
These molecules were tested on DU-145 prostate (assay: NCI-60 one-dose screen, 48 h (100 = growth as untreated, 0 = no growth, -100 = all killed)). Conditions: 10 µM.

Row | Structure (SMILES) | growth
1 | COc1cc2c3c(n([C@H]4CCOC4)c(=O)c2cc1OC)-c1cc2c(cc1C3=O)OCO2 | 19.8% (inactive)
2 | C=C/C(C)=C/C[C@]1(C)[C@H](C)[C@@H](OC(=O)CCC)[C@H](O)[C@@]23C(=C[C@H](OC)C[C@@H]12)[C@@H](OC(=O)CCC)O[C@H]3OC(C)=O | 14.3% (inactive)
3 | Fc1ccc2[nH]cc(-c3nc(-c4ccsc4)cs3)c2c1 | 108% (inactive)
4 | CN1CCc2c(sc3nc4n(-c5ccc(Cl)cc5)cnn4c(=O)c23)C1 | 110% (inactive)
5 | O=C(CCCNC(=O)c1nc(-c2ccccc2)n(-c2ccccc2)n1)NO | 108% (inactive)
6 | Nc1ccc(-c2cccs2)cc1NC(=O)c1ccc(CCCC(=O)Nc2ccc(C3CC3N)cc2)cc1 (stereo not drawn) | 84.6% (inactive)
7 | CCOC(=O)c1sc2ncnc(Nc3ccc(NC(=O)Nc4ccc(Cl)cc4)cc3)c2c1C | 54% (inactive)
8 | CCNc1nc(C(F)(F)F)nc2c1sc(=S)n2-c1ccccc1 | 101% (inactive)
9 | COc1ccc([C@H]2[C@H](C(=O)Nc3cccnc3)c3ccccc3C(=O)N2c2ccccc2)cc1 | 107% (inactive)
10 | O=C(CCCCNC(=O)c1nc(-c2ccccc2)n(-c2ccccc2)n1)NO | 98.6% (inactive)
11 | COc1cc(CNC(=O)C2CSC3(C)c4ccccc4C(=O)N23)cc(OC)c1OC (stereo not drawn) | 109% (inactive)
12 | COc1cc2c3c(n(C4CCNCC4)c(=O)c2cc1OC)-c1cc2c(cc1C3=O)OCO2 | -92.8% (active)
13 | C[C@@H](O)[C@H]1C(=O)N2C(C(=O)O)=C(SC3CN[C@H](C(=O)N(C)C)C3)[C@H](C)[C@H]12 (stereo partly drawn) | 110% (inactive)
14 | COc1cc2c3c(n([C@@H]4CCOC4)c(=O)c2cc1OC)-c1cc2c(cc1C3=O)OCO2 | 24.2% (inactive)
15 | CCOC(=O)c1sc2ncnc(Nc3ccc4c(cnn4C(=O)Nc4ccc(C)c(Cl)c4)c3)c2c1C | 102% (inactive)
16 | CN1C(C(=O)Nc2ccccn2)=C(O)c2sc(Cl)cc2S1(=O)=O | 106% (inactive)
17 | CCCN1CN2C(=O)N3CN(CCC)CN4C(=S)N(C1)C2C34 (stereo not drawn) | 101% (inactive)
18 | COc1ccc(-c2cc(-c3cc(OC)ccc3OC)nc(N)c2C#N)cc1 | 96.2% (inactive)
19 | c1cncc(-c2csc(-c3c[nH]c4ccccc34)n2)c1 | 103% (inactive)
20 | c1cnc2[nH]cc(-c3nc(-c4ccsc4)cs3)c2c1 | 98.8% (inactive)
21 | COc1ccc(-c2nn(-c3cccc(Cl)c3)cc2C=C(C#N)C#N)cc1 | 3.57% (active)
22 | CCOC(=O)c1sc2ncnc(Nc3ccc4c(cnn4C(=O)Nc4ccccc4)c3)c2c1C | 64.6% (inactive)
23 | CCCCCC(=O)O[C@]1(C(C)=O)CCC2C3CCC4=CC(=O)CC[C@]4(C)C3CC[C@@]21C (stereo partly drawn) | 55.4% (inactive)
24 | CCn1cc(CNc2ccc(C(=O)Nc3ccc4ccccc4c3)cc2)c(C)n1 | 61.2% (inactive)
25 | O=c1[nH]c(=O)n(C2C[C@H](O)[C@@H](CO)O2)cc1C(F)(F)F (stereo partly drawn) | 123% (inactive)

Each molecule was assayed on K-562 leukemia in the same assay as above. Conditions: 10 µM.

Row | Structure (SMILES) | growth
26 | Cc1c2c[n+](C(C)C)ccc2c(C)c2c1[nH]c1ccccc12 | 23.3% (inactive)
27 | Cc1ccc(-n2c(C)nn3c(=O)c4c5c(sc4nc23)CN(C)CC5)cc1 | 100% (inactive)
28 | CCCCCCCCCCCCCCCCCC[n+]1ccc2c(C)c3c(c(C)c2c1)c1cc(O)ccc1n3CC | 9.4% (active)
29 | Cc1c2cnccc2c(C)c2c1c1cc(O)ccc1n2C(C)C | 16.9% (inactive)
30 | COc1ccc(C(=O)CSc2nc(-c3cc(OC)ccc3OC)cc(-c3ccc(OC)cc3)c2C#N)cc1 | 102% (inactive)
31 | CCn1c2ccc(O)cc2c2c(C)c3c[n+](C)ccc3c(C)c21 | 60% (inactive)
32 | N#Cc1c(-c2ccc(Cl)cc2)cc(-c2cc(O)ccc2O)nc1N | 29.1% (inactive)
33 | CN1CCc2c(sc3nc4n(-c5ccc(Cl)cc5)c(=O)[nH]n4c(=O)c23)C1 | 107% (inactive)
34 | Cn1c2ccccc2c2c3[nH][nH]c(=O)c3c3c4ccccc4[nH]c3c21 | 32.3% (inactive)
35 | O=C1c2c(c3c4ccccc4n(CCCCCCN4CCOCC4)c3c3[nH]c4ccccc4c23)C(=O)N1O | -32.9% (active)
36 | Nc1ccccc1NC(=O)c1ccc(CCCC(=O)Nc2ccc(C3CC3N)cc2)cc1 (stereo not drawn) | 25.4% (inactive)
37 | Nc1nc(-c2cccnc2)nc2c1sc(=S)n2-c1ccccc1 | 106% (inactive)
38 | COc1cc2c3c(n([C@H]4CCOC4)c(=O)c2cc1OC)-c1cc2c(cc1C3=O)OCO2 | 59.6% (inactive)
39 | C=C/C(C)=C/C[C@]1(C)[C@H](C)[C@@H](OC(=O)CCC)[C@H](O)[C@@]23C(=C[C@H](OC)C[C@@H]12)[C@@H](OC(=O)CCC)O[C@H]3OC(C)=O | 10.3% (inactive)
40 | Fc1ccc2[nH]cc(-c3nc(-c4ccsc4)cs3)c2c1 | 106% (inactive)
41 | CN1CCc2c(sc3nc4n(-c5ccc(Cl)cc5)cnn4c(=O)c23)C1 | 106% (inactive)
42 | O=C(CCCNC(=O)c1nc(-c2ccccc2)n(-c2ccccc2)n1)NO | 106% (inactive)

Row | Structure (SMILES) | growth
43 | Nc1ccc(-c2cccs2)cc1NC(=O)c1ccc(CCCC(=O)Nc2ccc(C3CC3N)cc2)cc1 (stereo not drawn) | -30.7% (active)
44 | CCOC(=O)c1sc2ncnc(Nc3ccc(NC(=O)Nc4ccc(Cl)cc4)cc3)c2c1C | 83.7% (inactive)
45 | CCNc1nc(C(F)(F)F)nc2c1sc(=S)n2-c1ccccc1 | 103% (inactive)
46 | COc1ccc([C@H]2[C@H](C(=O)Nc3cccnc3)c3ccccc3C(=O)N2c2ccccc2)cc1 | 99.9% (inactive)
47 | O=C(CCCCNC(=O)c1nc(-c2ccccc2)n(-c2ccccc2)n1)NO | 81.7% (inactive)
48 | COc1cc(CNC(=O)C2CSC3(C)c4ccccc4C(=O)N23)cc(OC)c1OC (stereo not drawn) | 71.9% (inactive)
49 | COc1cc2c3c(n(C4CCNCC4)c(=O)c2cc1OC)-c1cc2c(cc1C3=O)OCO2 | -48.8% (active)
50 | COc1cc2c3c(n([C@@H]4CCOC4)c(=O)c2cc1OC)-c1cc2c(cc1C3=O)OCO2 | 55% (inactive)
51 | CCOC(=O)c1sc2ncnc(Nc3ccc4c(cnn4C(=O)Nc4ccc(C)c(Cl)c4)c3)c2c1C | 102% (inactive)
52 | CCCN1CN2C(=O)N3CN(CCC)CN4C(=S)N(C1)C2C34 (stereo not drawn) | 105% (inactive)
53 | COc1ccc(-c2cc(-c3cc(OC)ccc3OC)nc(N)c2C#N)cc1 | 89.5% (inactive)
54 | c1cncc(-c2csc(-c3c[nH]c4ccccc34)n2)c1 | 97.7% (inactive)
55 | c1cnc2[nH]cc(-c3nc(-c4ccsc4)cs3)c2c1 | 109% (inactive)
56 | COc1ccc(-c2nn(-c3cccc(Cl)c3)cc2C=C(C#N)C#N)cc1 | -13.2% (active)
57 | CCOC(=O)c1sc2ncnc(Nc3ccc4c(cnn4C(=O)Nc4ccccc4)c3)c2c1C | 91.6% (inactive)
58 | CCn1cc(CNc2ccc(C(=O)Nc3ccc4ccccc4c3)cc2)c(C)n1 | 59.5% (inactive)

From PubChem BioAssay (NCI)
